Laboratory results: PubChem BioAssay (EPA / NIEHS)
Results filed as inconclusive are left out. Some compounds were tested as several samples or in several runs, with calls that do not always agree. The source made the active and inactive calls. How the source made its calls: active means hit-call score of the fitted dose curve at least 0.9, where 1 is the maximum; inconclusive means response in the unintended direction; inactive means score below 0.9.

How the values were obtained:
[1] = ACEA_AR_agonist_AUC_viability: ACEA Biosciences xCELLigence Real-Time Cell Analysis on Androgen Receptor Agonism for Viability (AID 2283775);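 on AC50: viability read 80 hours after compound addition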
Outline: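 Real-time impedance tracking of 22Rv1 growth, readings every 5 min for 5 h then hourly; area-under-curve viability endpoint at 80 hours, relative to DMSO. Compounds at eight concentrations, 1:4 steps, top 100 uM, n = 2.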

[2] = system: zebrafish Androgen Receptor (AR), gene 100005148; assay: ATG_zfAR_XSP1: Attagene TRANS-FACTORIAL Multi-Species (XSP1) HepG2 Assay for zebrafish Androgen Receptor (AR) (AID 2283771)
Outline: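 HepG2 cells were transiently transfected with a zebrafish AR-GAL4 reporter system and partially stimulated with 3 nM 6-alpha-fluorotestosterone. Reporter mRNA was measured after 24 h dosing by RT-PCR with capillary electrophoresis, and gain-of-signal was fitted relative to DMSO.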

[3] = system: zebrafish Estrogen Receptor (ESR2B), gene 317733; assay: ATG_zfER2b_XSP1: Attagene TRANS-FACTORIAL Multi-Species (XSP1) HepG2 Assay for zebrafish Estrogen Receptor (ESR2B) (AID 2283773)
Outline: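 HepG2 cells transiently transfected with multiple GAL4-UAS reporter units expressing chimeric zebrafish ER2b-Gal4; 24 h chemical exposure with 3 nM 6-alpha-fluorotestosterone present. Reporter mRNA measured by RT-PCR and capillary electrophoresis; gain of signal fitted versus DMSO.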

[4] = system: frog Estrogen Receptor (ESR2), gene 100174814; assay: ATG_frER2_XSP1: Attagene TRANS-FACTORIAL Multi-Species (XSP1) HepG2 Assay for frog Estrogen Receptor (ESR2) (AID 2283774)
Outline: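 HepG2 cells transiently transfected with GAL4-UAS multiplexed reporter units expressing chimeric NR-Gal4 proteins; reporter mRNA measured 24 h after dosing by RT-PCR, FAM labeling, HpaI digestion and capillary electrophoresis. Gain-of-signal relative to DMSO; 3 nM 6-alpha-fluorotestosterone present.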

[5] = ACEA_AR_antagonist_AUC_viability: ACEA Biosciences xCELLigence Real-Time Cell Analysis on Androgen Receptor Antagonism for Viability (AID 2283776);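 further: 22Rv1 human prostate cancer cells growing on impedance electrode plates; hits lower the growth signal relative to DMSO meaning cytotoxicity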
Outline: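 Viability endpoint from label-free cell-index monitoring: 22Rv1 cultures treated with an eight-point 1:4 dilution series starting at 100 uM final, AUC at 80 h fitted against DMSO.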

[6] = system: zebrafish Estrogen Receptor (ESR2A), gene 317734; assay: ATG_zfER2a_XSP1: Attagene TRANS-FACTORIAL Multi-Species (XSP1) HepG2 Assay for zebrafish Estrogen Receptor (ESR2A) (AID 2283778)
Outline: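 HepG2 cells transiently transfected with multiplexed GAL4-UAS reporter units and chimeric NR-GAL4 receptors; 24 h compound exposure with 3 nM 6-alpha-fluorotestosterone present. Reporter mRNA quantified by RT-PCR and capillary electrophoresis, gain-of-signal fitted relative to DMSO.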

[7] = target: chicken Estrogen Receptor (ESR1), ESR1 (gene 396099) (UniProt P06212); assay: ATG_chERa_XSP1: Attagene TRANS-FACTORIAL Multi-Species (XSP1) HepG2 Assay for chicken Estrogen Receptor (ESR1) (AID 2283779)
Sequence of chicken Estrogen Receptor (ESR1), ESR1 (gene 396099) (P06212 whole entry, looked up, the tested form may be a part): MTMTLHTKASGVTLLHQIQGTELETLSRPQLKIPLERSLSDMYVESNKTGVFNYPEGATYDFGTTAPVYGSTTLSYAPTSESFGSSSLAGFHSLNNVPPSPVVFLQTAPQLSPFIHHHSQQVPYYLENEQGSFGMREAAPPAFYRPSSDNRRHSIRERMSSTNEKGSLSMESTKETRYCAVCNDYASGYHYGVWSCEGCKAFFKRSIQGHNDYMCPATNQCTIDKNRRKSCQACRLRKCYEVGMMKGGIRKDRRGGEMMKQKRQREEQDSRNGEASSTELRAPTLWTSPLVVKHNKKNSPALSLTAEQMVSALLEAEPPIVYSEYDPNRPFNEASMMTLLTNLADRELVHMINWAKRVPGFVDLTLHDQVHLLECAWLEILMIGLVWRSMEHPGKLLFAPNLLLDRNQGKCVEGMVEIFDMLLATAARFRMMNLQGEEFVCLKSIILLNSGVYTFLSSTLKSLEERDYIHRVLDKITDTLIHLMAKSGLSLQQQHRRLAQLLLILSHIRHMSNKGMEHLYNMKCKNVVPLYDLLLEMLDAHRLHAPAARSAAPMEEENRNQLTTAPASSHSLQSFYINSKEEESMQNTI
Outline: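 HepG2 cells transiently transfected with multiplexed GAL4-UAS reporter units expressing chimeric NR-Gal4 proteins; 3 nM 6-alpha-fluorotestosterone present. Reporter mRNA measured 24 h after dosing by RT-PCR, FAM labelling, HpaI digest and capillary electrophoresis; gain of signal versus DMSO.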

[8] = target: Estrogen receptor (Homo sapiens) (UniProt P03372); assay: ATG_hERa_XSP1: Attagene TRANS-FACTORIAL Multi-Species (XSP1) HepG2 Assay for human Estrogen Receptor (ESR1) (AID 2283780)
Sequence of Estrogen receptor (Homo sapiens) (P03372 whole entry, looked up, the tested form may be a part): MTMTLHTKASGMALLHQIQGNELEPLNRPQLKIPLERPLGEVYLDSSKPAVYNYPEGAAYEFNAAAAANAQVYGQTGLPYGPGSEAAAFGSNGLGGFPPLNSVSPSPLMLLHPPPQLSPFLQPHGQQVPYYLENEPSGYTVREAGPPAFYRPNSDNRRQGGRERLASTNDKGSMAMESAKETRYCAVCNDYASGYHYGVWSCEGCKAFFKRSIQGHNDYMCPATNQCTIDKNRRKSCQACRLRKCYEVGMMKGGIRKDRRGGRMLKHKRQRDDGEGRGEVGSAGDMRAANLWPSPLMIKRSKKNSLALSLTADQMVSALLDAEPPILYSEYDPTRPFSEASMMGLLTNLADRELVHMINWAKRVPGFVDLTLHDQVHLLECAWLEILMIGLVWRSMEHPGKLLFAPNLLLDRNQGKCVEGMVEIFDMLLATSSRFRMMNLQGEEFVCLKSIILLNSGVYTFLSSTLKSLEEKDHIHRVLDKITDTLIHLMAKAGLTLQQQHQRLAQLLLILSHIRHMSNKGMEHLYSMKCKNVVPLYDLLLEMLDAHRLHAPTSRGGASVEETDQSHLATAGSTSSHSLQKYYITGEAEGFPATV
Outline: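 HepG2 cells transiently transfected with GAL4-UAS reporter units and chimeric NR-Gal4 constructs; 24 h after dosing, reporter mRNA quantified by RT-PCR and capillary electrophoresis. Medium contained 3 nM 6-alpha-fluorotestosterone; activity fitted as gain-of-signal versus DMSO.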

[9] = system: turtle Estrogen Receptor (ESR1), gene 101933533; assay: ATG_trERa_XSP1: Attagene TRANS-FACTORIAL Multi-Species (XSP1) HepG2 Assay for turtle Estrogen Receptor (ESR1) (AID 2283781)
Outline: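 HepG2 cells transiently transfected with GAL4-UAS reporter units and chimeric NR-Gal4 constructs, dosed for 24 h with 3 nM 6-alpha-fluorotestosterone present. Reporter mRNA was quantified by RT-PCR, fluorescent labelling and capillary electrophoresis, with gain of signal fitted relative to DMSO.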

[10] = target: zebrafish Estrogen Receptor (ESR1), esr1 (gene 259252) (UniProt P57717); assay: ATG_zfER1_XSP1: Attagene TRANS-FACTORIAL Multi-Species (XSP1) HepG2 Assay for zebrafish Estrogen Receptor (ESR1) (AID 2283772)
Sequence of zebrafish Estrogen Receptor (ESR1), esr1 (gene 259252) (P57717 whole entry, looked up, the tested form may be a part): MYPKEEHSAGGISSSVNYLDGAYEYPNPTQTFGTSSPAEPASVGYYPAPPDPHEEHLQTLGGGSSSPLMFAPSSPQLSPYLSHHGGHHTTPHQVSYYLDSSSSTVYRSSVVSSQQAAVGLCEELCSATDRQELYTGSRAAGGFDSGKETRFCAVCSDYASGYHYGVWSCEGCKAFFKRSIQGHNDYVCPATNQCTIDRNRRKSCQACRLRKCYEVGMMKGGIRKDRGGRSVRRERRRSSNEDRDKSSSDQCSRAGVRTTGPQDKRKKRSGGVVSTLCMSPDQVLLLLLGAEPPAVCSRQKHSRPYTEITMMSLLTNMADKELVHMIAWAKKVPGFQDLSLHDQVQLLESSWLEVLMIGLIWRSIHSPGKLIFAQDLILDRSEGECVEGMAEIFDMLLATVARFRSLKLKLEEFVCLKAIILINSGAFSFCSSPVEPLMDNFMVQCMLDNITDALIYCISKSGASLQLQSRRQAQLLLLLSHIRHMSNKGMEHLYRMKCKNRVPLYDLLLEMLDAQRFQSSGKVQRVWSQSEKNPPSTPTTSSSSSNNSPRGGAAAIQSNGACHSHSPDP
Outline: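 Transfect HepG2 with GAL4-UAS multi-reporter constructs; treat 24 h (medium carries 3 nM 6-alpha-fluorotestosterone); extract RNA, reverse-transcribe, PCR-amplify, FAM-label, digest with HpaI; resolve by capillary electrophoresis and compare against DMSO baseline.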

Measured: AC50

CCOC(=O)C(Cl)Cc1cc(-n2nc(C)n(C(F)F)c2=O)c(F)cc1Cl (stereo unspecified)
inactive: [1]

C=CC1(C)OC(=O)N(c2cc(Cl)cc(Cl)c2)C1=O (stereo unspecified)
inactive: [2] | [4] | [6]
active: [3] 168 µM | [1] 38.5 µM | [5] 83.7 µM | [7] 59.9 µM | [8] 100 µM | [9] 100 µM

CNC(=S)S
inactive: [1] | [5]

CCCCNC(=O)n1c(NC(=O)OC)nc2ccccc21
active: [1] 45.6 µM | [5] 61.6 µM

CON(C)C(=O)Nc1ccc(Cl)c(Cl)c1
active: [3] 35.9 µM | [4] 29.1 µM | [5] 15.8 µM | [7] 27.3 µM | [8] 9.61 µM | [9] 26.7 µM
inactive: [10] | [1] | [5] | [6]

CC(C)Oc1cc(-n2nc(C(C)(C)C)oc2=O)c(Cl)cc1Cl
active: [3] 29.6 µM | [4] 33.5 µM | [1] 50 µM | [5] 50 µM | [7] 27.2 µM | [8] 6.88 µM | [9] 20.8 µM
inactive: [2] | [10] | [6]

OC(c1ccc(Cl)cc1)(c1cncnc1)c1ccccc1Cl (stereo unspecified)
active: [10] 26.4 µM | [3] 8.4 µM | [4] 4.32 µM | [1] 72 µM | [5] 67.8 µM | [6] 4.49 µM | [7] 2.36 µM | [8] 2.22 µM | [9] 2.12 µM
inactive: [2]

COC(=O)N(OC)c1ccccc1COc1ccn(-c2ccc(Cl)cc2)n1
active: [1] 25.9 µM | [5] 26.8 µM
not listed: [2] | [7]
inactive: all other assays above

C#CCOS(=O)OC1CCCCC1Oc1ccc(C(C)(C)C)cc1 (stereo unspecified)
active: [10] 166 µM | [3] 80.1 µM | [4] 25.8 µM | [1] 44.7 µM | [5] 21.7 µM | [7] 26.8 µM | [8] 5.29 µM | [9] 44.3 µM

CCCC1COC(Cn2cncn2)(c2ccc(Cl)cc2Cl)O1 (stereo unspecified)
active: [3] 27.6 µM | [4] 27 µM | [5] 74.8 µM
not listed: [2]
inactive: all other assays above

CC(C)(C)c1ccc(CSc2cnn(C(C)(C)C)c(=O)c2Cl)cc1
active: [1] 16 µM | [5] 26.9 µM
inactive: all other assays above

CCCCC(CC)COC(=O)c1ccccc1C(=O)OCC(CC)CCCC (stereo unspecified)
active: [3] 16.1 µM | [1] 50 µM | [5] 61.8 µM
not listed: [6] | [10]
inactive: all other assays above

CCOP(=S)(OCC)SCn1c(=O)oc2cc(Cl)ccc21
active: [3] 24.5 µM | [1] 91.5 µM | [5] 76.9 µM

COc1ccc(C(c2ccc(OC)cc2)C(Cl)(Cl)Cl)cc1
active: [3] 1.08 µM | [4] 1.09 µM | [1] 80.8 µM | [5] 76.7 µM | [7] 1.97 µM | [8] 0.821 µM | [9] 1.32 µM
inactive: [2] | [10] | [6]

CCCCOC(=O)c1ccccc1C(=O)OCCCC
inactive: [9]
active: [3] 24.6 µM | [1] 77.2 µM | [5] 66.1 µM | [7] 26.7 µM | [8] 19.9 µM

CCCN(CCC)c1c([N+](=O)[O-])cc(S(N)(=O)=O)cc1[N+](=O)[O-]
inactive: [2] | [10]
active: [3] 14.2 µM | [4] 11.2 µM | [6] 33.4 µM | [7] 16.2 µM | [8] 13.2 µM | [9] 33.4 µM

CO/C=C(/C(=O)OC)c1ccccc1Oc1cc(Oc2ccccc2C#N)ncn1
active: [1] 46.7 µM | [5] 45.3 µM
inactive: [4] | [7] | [8] | [9]

CCNc1nc(Cl)nc(NC(C)C)n1
inactive: [1] | [5]

CCCCNC(=O)OCC#CI
active: [1] 11.6 µM | [5] 13.9 µM
inactive: [10] | [3] | [6]

O=C(O)c1nc(Cl)ccc1Cl
inactive: [1] | [5]

COP(=S)(OC)Oc1nc(Cl)c(Cl)cc1Cl
inactive: [10] | [1]
active: [3] 46.6 µM | [4] 61.6 µM | [7] 27.8 µM | [8] 27.1 µM | [9] 27.9 µM

CCOC(=O)CC(SP(=S)(OC)OC)C(=O)OCC (stereo unspecified)
active: [1] 92.5 µM | [5] 85.1 µM

Oc1ccccc1-c1ccccc1
inactive: [1]
active: [1] 50 µM | [5] 48.6 µM
